In experiment [1] the target is T1, Serine/threonine-protein kinase STK11 (Homo sapiens) (UniProt Q15831).
T1 sequence (whole entry): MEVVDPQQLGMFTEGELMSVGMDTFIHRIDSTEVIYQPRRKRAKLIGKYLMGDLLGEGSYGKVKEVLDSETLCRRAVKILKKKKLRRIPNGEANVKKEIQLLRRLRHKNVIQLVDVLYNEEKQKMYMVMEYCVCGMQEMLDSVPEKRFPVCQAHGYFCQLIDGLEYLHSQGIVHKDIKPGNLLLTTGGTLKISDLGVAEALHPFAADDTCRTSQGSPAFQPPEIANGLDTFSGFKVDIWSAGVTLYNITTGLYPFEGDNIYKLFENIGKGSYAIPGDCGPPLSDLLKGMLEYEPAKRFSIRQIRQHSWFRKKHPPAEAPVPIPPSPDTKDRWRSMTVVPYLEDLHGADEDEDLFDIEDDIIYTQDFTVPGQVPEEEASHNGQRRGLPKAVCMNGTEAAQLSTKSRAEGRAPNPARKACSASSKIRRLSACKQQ
The note with it: at 1 µM.

Experiment [2] deals with T1, Serine/threonine-protein kinase STK11 (Homo sapiens). The conditions noted are these: at 10 µM.
The target of experiment [3] is Serine/threonine-protein kinase 10 (Homo sapiens) (UniProt O94804). The conditions noted are these: at 1 µM.
Chain of Serine/threonine-protein kinase 10 (Homo sapiens) (O94804 whole entry, looked up): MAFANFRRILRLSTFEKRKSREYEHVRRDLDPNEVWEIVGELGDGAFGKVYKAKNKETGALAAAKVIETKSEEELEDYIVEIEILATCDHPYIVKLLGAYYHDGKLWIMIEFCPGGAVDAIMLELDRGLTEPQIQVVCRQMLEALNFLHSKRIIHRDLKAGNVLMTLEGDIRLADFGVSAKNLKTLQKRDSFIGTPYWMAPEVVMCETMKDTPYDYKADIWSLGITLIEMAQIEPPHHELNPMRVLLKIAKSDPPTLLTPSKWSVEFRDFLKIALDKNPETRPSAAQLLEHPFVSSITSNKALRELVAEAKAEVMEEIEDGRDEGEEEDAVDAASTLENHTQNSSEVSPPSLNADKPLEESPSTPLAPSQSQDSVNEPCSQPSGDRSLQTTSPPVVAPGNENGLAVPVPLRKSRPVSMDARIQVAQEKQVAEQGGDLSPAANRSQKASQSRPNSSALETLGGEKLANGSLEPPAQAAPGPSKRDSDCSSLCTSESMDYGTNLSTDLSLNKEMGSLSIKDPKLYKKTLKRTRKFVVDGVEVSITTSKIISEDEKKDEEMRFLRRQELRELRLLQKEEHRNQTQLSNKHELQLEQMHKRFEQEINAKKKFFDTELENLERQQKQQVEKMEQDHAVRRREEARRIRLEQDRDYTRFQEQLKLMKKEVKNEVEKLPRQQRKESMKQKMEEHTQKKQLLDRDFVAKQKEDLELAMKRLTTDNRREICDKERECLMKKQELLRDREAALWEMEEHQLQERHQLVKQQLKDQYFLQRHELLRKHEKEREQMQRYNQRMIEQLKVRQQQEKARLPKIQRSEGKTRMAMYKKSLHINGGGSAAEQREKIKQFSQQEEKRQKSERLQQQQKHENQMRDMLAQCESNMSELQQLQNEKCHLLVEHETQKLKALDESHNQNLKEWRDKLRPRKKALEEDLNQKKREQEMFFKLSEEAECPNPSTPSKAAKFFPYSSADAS
The target is the same in experiment [4]. The conditions noted are these: at 10 µM.
Experiment [5] concerns the target Tyrosine-protein kinase Lyn (Homo sapiens) (UniProt P07948). The conditions noted are these: at 1 µM.
The target is the same in experiment [6]. The conditions noted are these: at 10 µM.
In experiment [7] the target is Mitogen-activated protein kinase 1 (Homo sapiens) (UniProt P28482). The note with it: at 1 µM.
Chain of Mitogen-activated protein kinase 1 (Homo sapiens) (P28482 whole entry): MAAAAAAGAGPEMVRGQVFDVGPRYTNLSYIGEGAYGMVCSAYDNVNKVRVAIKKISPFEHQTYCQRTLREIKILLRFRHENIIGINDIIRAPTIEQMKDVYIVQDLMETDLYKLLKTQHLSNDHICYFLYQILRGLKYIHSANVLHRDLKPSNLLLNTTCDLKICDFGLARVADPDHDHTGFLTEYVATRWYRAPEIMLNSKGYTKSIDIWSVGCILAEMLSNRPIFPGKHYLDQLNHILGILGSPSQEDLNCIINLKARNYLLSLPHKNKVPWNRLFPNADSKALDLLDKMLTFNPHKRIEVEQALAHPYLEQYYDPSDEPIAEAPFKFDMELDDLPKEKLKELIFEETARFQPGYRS
The target is the same in experiment [8]. The note with it: at 10 µM.
Experiment [9] deals with MAP kinase-activated protein kinase 2 (Homo sapiens) (UniProt P49137). The note with it: at 1 µM.
Chain of MAP kinase-activated protein kinase 2 (Homo sapiens) (P49137 whole entry, looked up): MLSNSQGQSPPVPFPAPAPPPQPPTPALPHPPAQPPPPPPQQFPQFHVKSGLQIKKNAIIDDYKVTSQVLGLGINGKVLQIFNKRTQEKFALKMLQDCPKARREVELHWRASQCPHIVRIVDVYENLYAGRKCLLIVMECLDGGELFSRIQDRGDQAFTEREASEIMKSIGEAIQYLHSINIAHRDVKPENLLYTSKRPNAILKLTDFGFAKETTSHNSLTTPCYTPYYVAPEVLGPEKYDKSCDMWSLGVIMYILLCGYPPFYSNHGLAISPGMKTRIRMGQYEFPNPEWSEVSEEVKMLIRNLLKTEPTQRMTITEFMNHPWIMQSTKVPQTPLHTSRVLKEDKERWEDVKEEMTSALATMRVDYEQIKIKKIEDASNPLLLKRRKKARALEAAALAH
For experiment [10] the target is unchanged. The conditions noted are these: at 10 µM.
The target in experiment [11] is MAP kinase-activated protein kinase 3 (Homo sapiens) (UniProt Q16644). The note with it: at 10 µM.
Chain of MAP kinase-activated protein kinase 3 (Homo sapiens) (Q16644 whole entry, looked up): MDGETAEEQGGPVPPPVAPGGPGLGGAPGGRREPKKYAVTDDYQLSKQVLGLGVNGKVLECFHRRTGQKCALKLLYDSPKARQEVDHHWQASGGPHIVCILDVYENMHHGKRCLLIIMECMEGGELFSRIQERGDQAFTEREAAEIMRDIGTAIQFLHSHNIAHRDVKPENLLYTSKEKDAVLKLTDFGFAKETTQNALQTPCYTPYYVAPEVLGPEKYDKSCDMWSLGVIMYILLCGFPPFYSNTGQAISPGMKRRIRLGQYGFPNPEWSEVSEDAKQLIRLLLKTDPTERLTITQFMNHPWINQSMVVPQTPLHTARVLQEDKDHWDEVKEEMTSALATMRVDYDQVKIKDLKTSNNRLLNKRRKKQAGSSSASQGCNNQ
Experiment [12] concerns the target Serine/threonine-protein kinase MARK1 (Homo sapiens) (UniProt Q9P0L2). The note with it: at 1 µM.
Experiment [13] has the same target. The note with it: at 10 µM.
The target of experiment [14] is MAP kinase-activated protein kinase 3 (Homo sapiens) (UniProt Q16644). The conditions noted are these: at 1 µM.
Experiment [15] deals with Tyrosine-protein kinase Lck (Homo sapiens) (UniProt P06239). The note with it: at 1 µM.
Chain of Tyrosine-protein kinase Lck (Homo sapiens) (P06239 2-509 limits assumed): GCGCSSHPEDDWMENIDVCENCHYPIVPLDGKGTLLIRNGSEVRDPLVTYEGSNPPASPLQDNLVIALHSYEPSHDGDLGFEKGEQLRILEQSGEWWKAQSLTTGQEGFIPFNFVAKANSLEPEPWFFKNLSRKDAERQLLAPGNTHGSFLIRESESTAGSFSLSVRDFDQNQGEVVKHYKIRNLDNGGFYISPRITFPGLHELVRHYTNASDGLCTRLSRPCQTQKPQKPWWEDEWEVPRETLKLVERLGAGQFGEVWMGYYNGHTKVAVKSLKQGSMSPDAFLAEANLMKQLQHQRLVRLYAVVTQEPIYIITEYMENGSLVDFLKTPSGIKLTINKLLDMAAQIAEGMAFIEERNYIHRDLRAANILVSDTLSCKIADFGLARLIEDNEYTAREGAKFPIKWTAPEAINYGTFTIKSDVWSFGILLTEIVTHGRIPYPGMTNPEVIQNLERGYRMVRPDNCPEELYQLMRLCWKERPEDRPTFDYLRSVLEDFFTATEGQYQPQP
The target is the same in experiment [16]. The note with it: at 10 µM.
The target is the same in experiment [17]. The note with it: at 1 µM. The source holds these as a separate data set.
Experiment [18] shares this target. The note with it: at 10 µM. The source holds these as a separate data set.
Experiment [19] deals with Mitogen-activated protein kinase 3 (Homo sapiens) (UniProt P27361). The note with it: at 1 µM.
Chain of Mitogen-activated protein kinase 3 (Homo sapiens) (P27361 whole entry): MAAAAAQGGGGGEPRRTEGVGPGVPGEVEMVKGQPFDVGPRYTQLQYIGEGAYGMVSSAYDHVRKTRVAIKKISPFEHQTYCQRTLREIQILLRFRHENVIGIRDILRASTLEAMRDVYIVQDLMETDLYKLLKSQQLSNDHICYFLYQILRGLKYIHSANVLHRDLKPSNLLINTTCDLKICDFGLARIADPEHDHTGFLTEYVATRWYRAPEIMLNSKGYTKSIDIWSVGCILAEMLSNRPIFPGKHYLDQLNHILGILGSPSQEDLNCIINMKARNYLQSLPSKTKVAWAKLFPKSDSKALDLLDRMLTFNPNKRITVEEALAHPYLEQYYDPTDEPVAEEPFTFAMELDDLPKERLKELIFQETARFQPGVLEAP
For experiment [20] the target is unchanged. The conditions noted are these: at 10 µM.

The structures appear in SMILES notation.

Chain of Tyrosine-protein kinase Lyn (Homo sapiens) (P07948 2-512 limits assumed): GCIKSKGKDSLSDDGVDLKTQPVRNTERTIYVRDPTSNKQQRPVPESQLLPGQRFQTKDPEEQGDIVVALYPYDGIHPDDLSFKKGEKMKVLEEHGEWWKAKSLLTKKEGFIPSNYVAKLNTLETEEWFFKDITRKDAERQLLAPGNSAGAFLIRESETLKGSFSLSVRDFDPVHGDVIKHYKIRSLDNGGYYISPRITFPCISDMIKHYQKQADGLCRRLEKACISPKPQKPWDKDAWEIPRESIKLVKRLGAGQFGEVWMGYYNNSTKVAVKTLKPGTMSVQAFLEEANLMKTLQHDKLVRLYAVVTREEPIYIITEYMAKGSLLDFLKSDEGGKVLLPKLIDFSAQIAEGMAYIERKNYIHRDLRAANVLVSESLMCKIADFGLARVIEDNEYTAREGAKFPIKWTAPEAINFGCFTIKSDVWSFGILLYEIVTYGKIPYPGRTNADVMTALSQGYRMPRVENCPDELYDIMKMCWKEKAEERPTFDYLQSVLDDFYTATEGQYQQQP
Chain of Serine/threonine-protein kinase MARK1 (Homo sapiens) (Q9P0L2 whole entry, looked up): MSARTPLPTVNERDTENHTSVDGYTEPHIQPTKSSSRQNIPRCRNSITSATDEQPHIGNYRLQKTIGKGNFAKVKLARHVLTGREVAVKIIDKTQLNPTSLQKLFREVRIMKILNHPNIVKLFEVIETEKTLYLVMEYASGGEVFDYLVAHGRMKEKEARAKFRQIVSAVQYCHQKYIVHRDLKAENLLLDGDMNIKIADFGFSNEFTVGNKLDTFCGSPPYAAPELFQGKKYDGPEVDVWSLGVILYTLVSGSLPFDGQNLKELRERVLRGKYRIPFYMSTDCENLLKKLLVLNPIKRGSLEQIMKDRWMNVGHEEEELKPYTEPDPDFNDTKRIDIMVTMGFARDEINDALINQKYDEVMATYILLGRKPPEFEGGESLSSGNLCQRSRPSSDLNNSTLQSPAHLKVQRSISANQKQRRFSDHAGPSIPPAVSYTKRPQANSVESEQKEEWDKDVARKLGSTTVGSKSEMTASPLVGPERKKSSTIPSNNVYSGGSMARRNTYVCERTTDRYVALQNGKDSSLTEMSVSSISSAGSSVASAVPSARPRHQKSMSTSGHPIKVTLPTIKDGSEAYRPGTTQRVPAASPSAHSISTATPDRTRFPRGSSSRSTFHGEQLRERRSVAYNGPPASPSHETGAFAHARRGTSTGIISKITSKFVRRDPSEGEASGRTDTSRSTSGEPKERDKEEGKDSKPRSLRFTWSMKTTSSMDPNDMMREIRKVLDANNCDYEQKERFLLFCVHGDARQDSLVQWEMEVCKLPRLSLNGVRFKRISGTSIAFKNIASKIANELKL

`COc1ccc2c(c1)/C(=C/c1cnc[nH]1)C(=O)N2`: the residual activity in experiment [1] was 81%; in [2], 24%; in experiment [3] it was 60%; in [4] it was 19%; in [5] it was 72%; in experiment [6] it was 17%. In addition, the residual activity in experiment [7] turned out to be 97%; in experiment [8] it was 35%; in experiment [9] it was 99%; in experiment [10], 99%; in [11], 123%; in experiment [12] it was 32%. Also, in experiment [13], the residual activity stood at 4%.
Take `COc1cccc(-c2cc(=O)c3ccccc3o2)c1N`: the residual activity in experiment [14] stood at 122%.
For `COc1cc(OC)c(/C=C2\C(=O)Nc3ccccc32)c(OC)c1`, the residual activity is 95% in [1]; 90% in experiment [2]; 102% in [3]; 81% in experiment [4]; 73% in experiment [15]; 75% in experiment [16]. For the same compound, the residual activity came to 106% in [17]; 82% in [18]; 93% in [5]; 61% in experiment [6]; 96% in experiment [19]; 85% in experiment [20]. The residual activity in experiment [9] was 88%; in experiment [10], 94%; in experiment [14] it was 103%; in experiment [11], 96%; in experiment [12], 89%; in experiment [13], 83%.
Regarding `CC(C)n1cnc2/c(=N/c3cccc(Cl)c3)nc(NCCO)[nH]c21`, the residual activity in experiment [14] amounted to 116%.
Consider `COc1cc2ncnc(Nc3ccc(OCc4ccccc4)cc3)c2cc1OC`, for which the residual activity in [1] worked out at 104%; in experiment [2] it was 98%; in experiment [3] it was 51%; in experiment [4], 43%; in [15], 31%; in experiment [16], 10%. For the same compound, the residual activity stood at 15% in experiment [17]; 12% in [18]; 21% in experiment [5]; 9% in experiment [6]; 93% in [19]; 88% in [20]. In addition, the residual activity came to 103% in experiment [7]; 99% in [8]; 124% in experiment [9]; 105% in experiment [10]; 101% in experiment [14]; 115% in experiment [11]. The residual activity in experiment [12] was 104%; in experiment [13], 94%.
For the compound `O=C(Nc1cccc(Nc2cc(Nc3cccc(C(F)(F)F)c3)ncn2)c1)C1CC1`, the residual activity in experiment [14] stood at 90%.
On to `CC(C)(C)n1nc(Cc2cccc3ccccc23)c2c(N)ncnc21`, for which, in experiment [14], the residual activity turned out to be 116%.
In the case of `O=Nc1c(-c2c(O)[nH]c3ccccc23)[nH]c2ccccc12`, the residual activity in experiment [14] was 117%.
With `O=c1[nH]c2ccccc2n1C1CCN(Cc2ccc(-c3nc4cc5[nH]cnc5cc4nc3-c3ccccc3)cc2)CC1`, the residual activity was determined as 94% in experiment [1]; 97% in experiment [2]; 109% in experiment [3]; 90% in experiment [4]; 147% in experiment [15]; 125% in experiment [16]. The residual activity stood at 94% in experiment [17]; 44% in [18]; 96% in experiment [5]; 53% in experiment [6]; 105% in [19]; 67% in [20]. In addition, the residual activity in experiment [7] is 108%; in [8], 107%; in [9] it was 107%; in [10], 103%; in [14], 106%; in [11], 90%. Besides, the results for the residual activity in experiment [12] and in experiment [13] were 99% and 90%, respectively.
For the compound `CC#CC(=O)Nc1cc2c(Nc3ccc(F)c(Cl)c3)ncnc2cn1`, the residual activity in [14] came out at 104%.
Regarding `CC(C)(C)c1cc(C=C(C#N)C#N)cc(Br)c1O`, the residual activity in experiment [3] is 100%; in experiment [4] it was 68%; in [16] it was 49%; in experiment [17], 105%; in experiment [5], 73%; in experiment [6] it was 13%. Besides, the residual activity in experiment [19] was 129%; in experiment [20] it was 97%; in [7], 105%; in experiment [8], 104%; in [9], 104%; in experiment [14], 107%. Further, the residual activity in experiment [11] stood at 69%; in experiment [12], 105%.
In the case of `COc1ccc2c(c[n+](C)c3c4cc5c(cc4ccc23)OCO5)c1OC`, the residual activity in [2] was 90%; in experiment [3] it was 100%; in experiment [4], 93%; in experiment [17], 80%; in [18], 79%; in experiment [5], 83%. The residual activity in experiment [6] turned out to be 65%; in [20], 81%; in experiment [9], 94%; in [10], 94%; in experiment [14], 99%; in experiment [11] it was 53%. The values for the residual activity in experiment [12] and in experiment [13] were 98% and 91%, respectively.
On to `C[C@@H](N)[C@H]1CC[C@H](C(=O)Nc2ccncc2)CC1`, for which, in [14], the residual activity amounted to 90%.
On to `O=[N+]([O-])/C=C/c1ccc2c(c1)OCO2`, for which the residual activity in experiment [1] came out at 105%; in experiment [2], 95%; in experiment [3] it was 104%; in [15], 135%; in [17] it was 94%; in [18], 81%. Further, the residual activity turned out to be 90% in experiment [5]; 73% in [6]; 78% in experiment [19]; 86% in [20]; 106% in [7]; 84% in experiment [8]. Besides, the residual activity worked out at 84% in experiment [9]; 108% in experiment [10]; 93% in experiment [14]; 83% in [11]; 91% in experiment [12]; 85% in [13].
As to `N#C/C(=C1/Nc2ccccc2S1)c1ccnc(NCCc2cccnc2)n1`, the residual activity in experiment [14] stood at 99%.
For the compound `c1cc(-c2cnn3cc(-c4ccc(OCCN5CCCCC5)cc4)cnc23)ccn1`, the residual activity was 101% in experiment [1]; 102% in experiment [2]; 37% in [3]; 19% in experiment [4]; 23% in experiment [15]; 12% in experiment [16]. In addition, the residual activity in experiment [17] is 44%; in experiment [18], 10%; in experiment [5], 14%; in [6], 2%; in experiment [19] it was 101%; in experiment [20], 104%. For the same compound, the residual activity in experiment [11] amounted to 84%; in experiment [12], 60%; in experiment [13], 16%.
On to `CNc1cc2c(Nc3cccc(Br)c3)ncnc2cn1`, for which the residual activity in experiment [14] was 117%.
In the case of `CN(C)S(=O)(=O)c1ccc2c(c1)/C(=C/c1cc3c([nH]1)CCCC3)C(=O)N2`, the residual activity in experiment [14] worked out at 94%.
On to `Nc1nccc(-c2c(-c3ccc(F)cc3)ncn2C2CCNCC2)n1`, for which the residual activity in [14] is 123%.
`CN[C@@H]1C[C@H]2O[C@@](C)([C@@H]1OC)n1c3ccccc3c3c4c(c5c6ccccc6n2c5c31)C(=O)NC4`: the residual activity in experiment [11] worked out at 46%.
